# Measured values taken from PubChem BioAssay (Tox21).
# Results filed as inconclusive are left out. The source made the active and inactive calls. The call rests on the fitted dose curve.
# Assay: qHTS assay to identify small molecule antagonists of the sonic hedgehog signaling (Shh) pathway (AID 1259369); further: nearly all actives have a fitted effect of over 45% in size
# Settings: NIH/3T3 Gli1-Luc reporter, Shh antagonist, luminescence 24 h; series mostly up to 92.4 µM; activity change, negative = inhibition: at the top concentration
# From the text: U.S. Tox21 Program National Center for Advancing Translational Sciences [NCATS] NIH Chemical Genomics Center [NCGC] U.S. Environmental Protection Agency [EPA] National Institutes of Environmental Health Sciences [NIEHS] National Toxicology Program [NTP] U.S. Food and Drug Administration [FDA] Tox21 Assay Overview: The sonic hedgehog (Shh) pathway is essential for normal embryonic development. Dysregulation of the Shh pathway can cause severe developmental defects in organs. Therefore chemicals that interfere with the pathway are potential developmental toxicants. A cell line designated 3T3Gli1-Luc (DMB/OARSA/CFSAN/FDA, Laurel, MD), a NIH/3T3 derived clone containing stably integrated Gli1-Luc reporter is used to detect chemical interference of the Shh pathway, by changes in the expression of the firefly Luc gene under the control of the Gli1 transcriptional response element. This cell line was used to screen Tox21 libraries for identifying and prioritizing the potential developmental toxicants that interfere Shh pathway. Conditioned medium-stimulated mode was used to screen for chemicals inhibiting Shh signaling.
# Tox21 Assay Protocol Summary: 3T3 Gli1-Luc cells were dispensed at 2,000 per well in 5uL of culture medium into white solid bottom 1536-well plates (Greiner Bio-One, Monroe, NC) using a Multidrop Combi (Thermo Scientific, Waltham, MA) dispenser. The assay plates were incubated at 37 C and 5% CO2 for 4hr, and then 23nL of compounds dissolved in DMSO and positive control were transferred using a Pintool station (Wako, San Diego, CA). The compound transfer was followed by the addition of 1ul conditioned medium or assay buffer using two separate tips of Flying Reagent Dispenser (FRD, Aurora Discovery, San Diego, CA). The assay plates were incubated at 37C and 5% CO2 for 24hr. For luciferase read, 4uL of Amplite Luciferase reporter gene assay reagent (AAT Bioquest, Inc. Sunnyvale, CA) was added to each well of the assay plates using FRD and incubated at room temperature for 30min. The luminescence signal was measured using a ViewLux plate reader (Perkin Elmer, Shelton, CT).
# On the % scale 0 is the no-effect control and ±100 the full control effect; potency means the concentration at half of the fitted maximal effect.
SMILES,"activity change, negative = inhibition",Potency
O=C(Oc1ccccc1)Oc1ccccc1,-6.18% (inactive),–
CC(C)(C)c1csc(-c2cc3cc(OCc4ccccc4CC(=O)O)ccc3o2)n1,-17.7% (inactive),–
Cc1nc2n(c(=O)c1CCN1CCC(c3noc4cc(F)ccc34)CC1)CCCC2,4.32% [at 42.5 µM] (inactive),–
Cc1ccc(C(=O)O)cc1,-3.5% (inactive),–
Cc1c(C)c2c(c(C)c1O)CC[C@@](C)(CCC[C@H](C)CCC[C@H](C)CCCC(C)C)O2,21.5% (inactive),–
CCC(=O)C(=O)CC,25.8% (inactive),–
CCc1cccc(CC)c1NC(=O)CN(CC(=O)O)CC(=O)O,14.7% [at 42.5 µM] (inactive),–
O=C1c2ccccc2C(=O)N1SC1CCCCC1,–,15.3 µM (active)
CC(CO)Oc1ccccc1 (stereo not given),25.8% (inactive),–
CCCCCCCCCCC[C@@H](C[C@@H]1OC(=O)[C@H]1CCCCCC)OC(=O)[C@H](CC(C)C)NC=O,17.6% [at 42.5 µM] (inactive),–
CC(C)(C)CC(C)(C)c1ccc(Nc2ccc(C(C)(C)CC(C)(C)C)cc2)cc1,-12.5% [at 8.39 µM] (inactive),–
COc1cccc2c1C(=O)c1c(O)c3c(c(O)c1C2=O)C[C@@](O)(C(C)=O)C[C@@H]3O[C@H]1C[C@H](N)[C@H](O)[C@H](C)O1,–,0.0194 µM (active)
Cc1cccc(C)c1NC(=O)c1ccc(N)cc1,1.96% [at 42.5 µM] (inactive),–
CC(C)(C)C1CCC(=O)CC1,–,30.6 µM (active)
C=CC(=O)OCCOC(=O)C=C,1.87% (inactive),–
O=C1CCc2ccc(OCCCCN3CCN(c4cccc(Cl)c4Cl)CC3)cc2N1,–,11.9 µM (active)
c1cnccn1,1.59% (inactive),–
C=C(C)c1cccc(C(=C)C)c1,18.9% (inactive),–
NC(=S)NC(N)=S,2.73% (inactive),–
O=C1OC2(c3ccc(O)cc3Oc3cc(O)ccc32)c2ccc(N=C=S)cc21,-1.2% (inactive),–

SMILES,"activity change, negative = inhibition",Potency
O=C(O)c1cc(O)c2ccccc2c1O,–,1.72 µM (active)
Cc1cc(-n2nc3ccc(Cl)cc3n2)c(O)c(C(C)(C)C)c1,27.4% [at 42.5 µM] (inactive),–
COc1c(C)c2c(c(O)c1C/C=C(\C)CCC(=O)OCCN1CCOCC1)C(=O)OC2,-1.33% [at 42.5 µM] (inactive),–
C=C(CC)C(=O)c1ccc(OCC(=O)O)c(Cl)c1Cl,–,6.68 µM (active)
OCCN1CCN(CCCN2c3ccccc3Sc3ccc(C(F)(F)F)cc32)CC1,8.72% [at 42.5 µM] (inactive),–
C/C=C/C=C/COC(=O)C(C)C,–,30.6 µM (active)
CC[C@H](C)COC(=O)/C=C/c1ccc(N=Cc2ccc(OC)cc2)cc1,0.904% (inactive),–
Cl[Si](Cl)(c1ccccc1)c1ccccc1,-2.11% (inactive),–
CN(C)Cc1ccccc1O,0% (inactive),–
CCC(=O)OC(=O)CC,14.3% (inactive),–
Cc1ccc(N/N=c2\c(=O)cc/c(=N\Nc3ccc(S(=O)(=O)O)cc3)c2=O)c(C)c1,-5.86% (inactive),–
Cc1c2ccccc2c(C)c2c1ccc1ccccc12,–,10.9 µM (active)
CCCCCc1ccc(Cl)cc1,-0.2% (inactive),–
O=C(/C=C/c1ccccc1)OC/C=C/c1ccccc1,6.54% (inactive),–
CCCCCCCCCCCC(=O)OCC(C)OC(=O)CCCCC(=O)O (stereo not given),13.4% [at 42.5 µM] (inactive),–
CCCCOC(=O)CO,21.7% (inactive),–
CCCC(=O)OCOC(=O)C1=C(C)NC(C)=C(C(=O)OC)C1c1cccc(Cl)c1Cl (stereo not given),4.71% [at 42.5 µM] (inactive),–
CCC(C)n1ncn(-c2ccc(N3CCN(c4ccc(OC[C@H]5CO[C@](Cn6cncn6)(c6ccc(Cl)cc6Cl)O5)cc4)CC3)cc2)c1=O (stereo not given in full),–,1.68 µM (active)
CN1CCN(Cc2cc(-c3ccc4[nH]c(=O)oc4c3)co2)[C@@H](c2ccc(F)cc2)C1,–,4.16 µM (active)
CCCC1CCC(=O)CC1,3.05% (inactive),–
